# Screens as filed in PubChem BioAssay.
# zVAD death inh = L929 zVAD cell death inhibition | viability rescue, % at 10 µM | 220,000 tested, 0.38% active | L929 zVAD necroptosis rescue, ATP luminescence, 24 h; with zVAD 60 µM | AID 1377;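 active means activation, scaled between plate controls, above about 75%, limit read from the data; inactive means activation under that limit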;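 further: 0% = zVAD with DMSO and 100% = DMSO alone without zVAD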
# WT yeast gro inh = growth inhibition of WT yeast, mitochondrial fusion screen. 190,000 tested, 2.1% active. inhibition, % at 10 µM. mitochondrial fusion phenotypic screen, WT strain; in the data active means inhibition above about 58%; tested in S. cerevisiae
# PERK inh = human PERK inhibition, primary cell-based screen. inhibition, % at 5.6 µM. Q9NZJ5. CHO PERK-DD fusion, SEAP luminescence translation reporter. 220,000 tested, 0.17% active. AID 1416;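 active means inhibition above the mean inhibition of all tested compounds plus 3 SD, set separately per screening campaign, cut at about 2.9% in these data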;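 further: PERK kinase domain activated by AP20187 dimerizer at 100 nM; 0% = DMSO with dimerizer and 100% = rapamycin at 8.4 µM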
# Target sequence (Q9NZJ5 whole entry, looked up, the tested form may be a part): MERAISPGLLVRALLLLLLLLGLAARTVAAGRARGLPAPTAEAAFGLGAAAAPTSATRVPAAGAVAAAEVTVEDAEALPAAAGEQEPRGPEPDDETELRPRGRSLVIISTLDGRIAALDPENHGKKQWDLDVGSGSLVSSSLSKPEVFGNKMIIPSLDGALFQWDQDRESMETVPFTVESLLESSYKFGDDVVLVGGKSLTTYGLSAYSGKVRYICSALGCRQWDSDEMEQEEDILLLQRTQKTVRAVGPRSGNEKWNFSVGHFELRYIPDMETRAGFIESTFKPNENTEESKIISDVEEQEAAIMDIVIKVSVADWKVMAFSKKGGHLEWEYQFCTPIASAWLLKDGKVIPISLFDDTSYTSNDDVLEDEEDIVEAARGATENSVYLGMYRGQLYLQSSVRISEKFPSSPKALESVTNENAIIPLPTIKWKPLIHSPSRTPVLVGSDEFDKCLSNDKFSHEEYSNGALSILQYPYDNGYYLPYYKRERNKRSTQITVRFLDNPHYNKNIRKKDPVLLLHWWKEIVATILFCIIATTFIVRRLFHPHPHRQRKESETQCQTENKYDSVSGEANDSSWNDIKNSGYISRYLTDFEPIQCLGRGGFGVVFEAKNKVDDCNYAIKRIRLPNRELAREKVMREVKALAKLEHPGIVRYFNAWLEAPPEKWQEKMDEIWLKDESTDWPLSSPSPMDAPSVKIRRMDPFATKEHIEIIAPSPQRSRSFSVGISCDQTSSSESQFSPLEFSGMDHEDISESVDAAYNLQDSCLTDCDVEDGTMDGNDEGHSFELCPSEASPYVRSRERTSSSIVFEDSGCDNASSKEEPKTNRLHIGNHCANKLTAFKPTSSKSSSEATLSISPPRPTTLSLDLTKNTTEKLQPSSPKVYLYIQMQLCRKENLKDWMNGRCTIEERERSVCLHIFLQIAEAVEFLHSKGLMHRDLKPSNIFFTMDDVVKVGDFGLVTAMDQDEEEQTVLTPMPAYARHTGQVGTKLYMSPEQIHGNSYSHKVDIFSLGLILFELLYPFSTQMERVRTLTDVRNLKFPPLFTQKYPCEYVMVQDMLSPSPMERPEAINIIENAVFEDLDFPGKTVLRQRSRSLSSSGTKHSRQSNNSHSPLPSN
# PKD1 kinase inh = PKD1 (human) kinase inhibition. 200,000 tested, 0.056% active. PKD1 kinase fluorescence polarization assay. inhibition, % (concentration not given with the values). Q15139; in the data active means inhibition above about 50%
# TNF death inh = TNF-alpha cell death inhibition in Jurkat FADD-/- cells; Jurkat FADD-/- TNF necroptosis rescue, ATP luminescence, 24 h; 0 = TNF only, 100 = no-TNF cells; activation (protection from cell death), % at 10 µM; 220,000 tested, 0.068% active; AID 463075;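 active means activation, meaning protection from cell death, of at least 50% relative to plate controls; inactive means activation below 50%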;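 further: necroptosis triggered by 40 ng/mL TNF-alpha added together with compound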
# Redox H2O2 prof = compounds producing H2O2 with reducing agent – biochemical, NIH compound library profiling, artefact control for MLSCN library redox annotation, primary screen | activation, % at 10 µM | DTT-dependent redox cycling H2O2, phenol red/HRP absorbance; 100% = 100 µM peroxide control, 0% = buffer | 200,000 tested, 0.03% active;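 active means activation of at least 50% relative to the plate's high and low controls in the primary single-dose screen; inactive means activation below 50%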;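 further: compound incubated with DTT at 0.8 mM final as the reducing agent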
# The depositor's hits bear a star; · = not tested or not shown. Most compounds without a hit are left out; they make up all but 2.4% or so of the library.
SMILES,zVAD death inh,WT yeast gro inh,PERK inh,PKD1 kinase inh,TNF death inh,Redox H2O2 prof
CCc1cccc(C)c1NC(=O)COC(=O)c1c2c(nc3ccccc13)/C(=C\c1cccs1)CCC2,0,5,0,-9,1,2
Cc1nc(C(C)NC(=O)CCc2nnc(-c3ccsc3)o2)cs1 (stereo not drawn),0,-6,1,0,0,-1
Cc1cccc(/C(N)=N/OC(=O)N2c3ccccc3Sc3ccccc32)c1,1,67*,1,-1,-17,2
O=C(c1cccc(C(F)(F)F)c1)C1CCCN(C(=O)CCn2cnnn2)C1 (stereo not drawn),0,·,1,·,3,·
Cc1cc(C)nc(NC2=NCC(=O)N2c2ccc3c(c2)OCCO3)n1,0,95*,0,-1,-1,0
Cc1[nH]c2ccccc2c1C(=O)COC(=O)c1c(-c2c(F)cccc2Cl)noc1C,3,85*,0,4,1,0
CCc1ccccc1NC(=S)N(Cc1ccco1)C(C)c1cccs1 (stereo not drawn),2,76*,0,-2,0,-1
O=[N+]([O-])c1ccc2nc(/C=C/c3ccc(Cl)cc3)[nH]c2c1,5,67*,0,0,-13,-3
COc1ccccc1NC(=S)NCCc1ccc(F)cc1,1,8,1,-2,-7,2
CCCCCCn1c(SCCCC)nc2c1c(=O)[nH]c(=O)n2C,0,14,0,-2,-2,2
COc1cc(C(=O)Nc2ccc(S(=O)(=O)Nc3nccc(C)n3)cc2)c([N+](=O)[O-])cc1OC,0,·,0,·,0,·
O=C(Oc1ccccc1C(=O)Nc1ccccc1)c1ccccc1Br,0,38,1,-1,-17,0
N#Cc1c(N)c(C#N)c(-c2ccc3c(c2)OCO3)c2c1CCCC2,·,0,·,·,·,·
O=S1(=O)N=C2CCCCCN2C(c2ccc(F)cc2)N1 (stereo not drawn),-1,20,-1,-1,1,0
COC(=O)C1=C(C)NC2=C(C(=O)CC(C)(C)C2)C1c1cn(Cc2ccc(Br)cc2)nc1-c1ccccc1 (stereo not drawn),0,70*,-1,1,-6,-3
S=c1[nH]nc(-c2ccco2)n1/N=C/c1ccc(Cl)c(Cl)c1,11,76*,0,5,1,0
CC(CNC(=O)COc1ccccc1)OC(=O)Nc1ccc(Cl)c(Cl)c1 (stereo not drawn),3,82*,0,-7,2,3
CCSc1ncc(/C=N/Nc2ccc(Cl)cc2)n1C,1,30,-1,2,-2,4
COc1ccc(-c2nsc3c(N4CCCCC4C)ncnc23)cc1 (stereo not drawn),3,75*,0,-3,0,0
Cc1nc(S/C(=C/c2ccc(OCc3ccc(C(=O)O)cc3)cc2)C(=O)O)n[nH]1,0,-3,1,3,2,0
Cn1c(O)c(/C=N/Nc2ccccc2)c(=O)n(C)c1=O,-1,67*,0,0,0,0
CCOC(=O)Cc1c(C)nc2c(-c3ccccc3)c(-c3ccccc3)[nH]n2c1=O,0,-1,0,-8,1,12
Clc1ccc(Oc2cccc(/C=N/n3cnnc3)c2)cc1,0,68*,1,0,-6,-1
COc1ccccc1Cn1c(-c2ccccc2OC)nc2ccccc21,0,72*,-2,-3,0,0
Cc1ccc(Cl)cc1NC(=S)N(Cc1ccccc1)Cc1cccnc1,0,19,0,4,-1,-3
SMILES,zVAD death inh,WT yeast gro inh,PERK inh,PKD1 kinase inh,TNF death inh,Redox H2O2 prof
COc1ccc(CCN(Cc2cc3cc(C)cc(C)c3nc2Cl)C(=O)C2CC2)cc1,0,68*,1,-13,-6,-4
O=C(NCc1ccccc1)c1ccc(-c2ccccc2C(F)(F)F)o1,6,58*,1,-2,0,0
CCOc1cc(/C=N/NC(=O)c2cccnc2)ccc1OCC(=O)N1CCOCC1,0,-16,1,9,1,0
O=C(NC(=S)Nc1ccc(S(=O)(=O)NC2CCCCC2)cc1)c1cccs1,4,64*,0,-1,3,0
CCn1c(CN2CCN(Cc3ccc(C)cc3)C(CCO)C2)nc2ccccc21 (stereo not drawn),2,9,1,3,4,1
C[C@H]1CC[C@H]2C(=O)N3[C@H](c4ccccc4Br)[C@@H](C)CC[C@H]3C(=O)N2[C@@H]1c1ccccc1Br,1,70*,0,-5,-1,1
Oc1ccc(/C=N/N(Cc2ccccc2)c2ccccc2)c(O)c1O,-2,9,0,4,0,-1
CCN(CC)C(=O)C(=O)Nc1ccc(F)c(Cl)c1,1,-5,0,3,1,1
O=S(=O)(NCCSCc1ccc(Cl)cc1Cl)c1ccc2c(c1)OCCO2,0,73*,0,-9,-3,0
Cc1cccc(-c2nnc(SCc3ccccc3)o2)c1,0,65*,1,-6,2,2
Cc1cc(C)nc(SCc2ccc(C(=O)N/N=C3\CCCC(=O)C3)cc2)n1,4,-4,-1,-9,0,0
CCC(C)c1ccc(O)c(NC(=O)c2cncc(Br)c2)c1 (stereo not drawn),2,11,-1,-1,78*,-1
N#C/C(=N\Nc1ccc(S(=O)(=O)N2CCOCC2)cc1)C(N)=S,3,·,1,·,-3,·
O=C(CSc1nnnn1-c1ccccc1)NCc1cccs1,0,74*,-1,-10,0,2
O=C(NCc1cccs1)C(=O)c1cn(CC(=O)N2CCCC2)c2ccccc12,1,-14,1,-4,2,-1
COc1cc(SC)ccc1C(=O)NCCOc1ccc(Cl)cc1,5,62*,0,-6,3,0
OCC1(CCOc2ccccc2)CCN(CC2=Cc3cc(Cl)ccc3OC2)CC1,7,90*,0,-5,4,-1
Cc1csc(NC(=O)c2cccn2C)n1,0,85*,1,-4,0,0
CCn1cc([N+](=O)[O-])c(C(=O)Nc2nc3ccc(OC)cc3s2)n1,0,-7,1,-4,0,-1
CC(NC(=O)COc1ccccc1-c1ccccc1)c1ccccc1 (stereo not drawn),0,71*,0,-5,1,0
S=C(NCCc1ccccc1)NN=C1CCCCCC1,0,66*,0,-1,0,-1
Cc1cccc(C)c1NC(=S)Nc1ccc(Cl)c(Cl)c1,-1,80*,-1,-4,-1,-1
